Most compounds without a hit are left out; they make up all but 4% or so of the library.
FGF22 binding = binders of recombinant human FGF22 by thermal shift; SYPRO orange fluorescence; percent of sucrose octasulfate shift, DMSO zero; 1.5% of 340,000 active; AID 651658; activity (Tm shift, normalised), % at 9.99 µM; Q9HCT0;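 active means mean Tm shift, scaled 0 neutral to 100 positive control, at about 1.3% or above, every replicate too, limit read from the data; inconclusive means no clear call, values can overlap the other calls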
Target sequence (Q9HCT0 whole entry, looked up): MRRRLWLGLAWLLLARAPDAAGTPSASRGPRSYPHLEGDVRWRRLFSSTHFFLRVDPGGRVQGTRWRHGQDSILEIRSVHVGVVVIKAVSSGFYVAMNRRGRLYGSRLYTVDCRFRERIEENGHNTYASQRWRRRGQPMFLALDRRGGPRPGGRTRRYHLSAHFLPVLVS
ERAP1 HTS inh = blocks human ERAP1 aminopeptidase activity | Q9NZ08 | recombinant ERAP1, Leu-AMC fluorescence, 60 min | inhibition, % at 10.7 µM | 0.15% of 340,000 active;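 active means mean replicate inhibition of at least 30%, or all replicates individually reaching that 30% level; inactive means mean below 30% and not every replicate reaching it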;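 further: 0% = neutral control wells and 100% = L-leucinethiol positive control wells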
DENV2 CPE = DENV2-induced cell death inhibition; DENV2-infected cells, cytopathic effect rescue, plate reader; CPE inhibition, % at 9.99 µM; 1.7% of 350,000 active; in the data active means CPE inhibition above about 20%, passing the limit was not always enough; inconclusive means no clear call, values can overlap the other calls; tested in BHK-21 cells;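 further: 0% = median of neutral control wells and 100% = median of positive control wells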
MLL AF4-AF9 inh = inhibitors of human MLL-AF4/AF9 interaction | P42568 | AlphaScreen, biotin-AF4 peptide binding to FLAG-AF9 | inhibition, % at 10 µM | 0.47% of 350,000 active;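 active means every replicate reaching a set inhibition limit, whatever the replicate mean, cut at about 25% in these data; inconclusive means mean inhibition reaches that limit but some replicates miss it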;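 further: 0% = plate neutral control median and 100% = total signal loss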
RAD52 anneal inh = RAD52 (human) annealing inhibition. inhibition, % at 18.7 µM. P43351. recombinant RAD52 DNA annealing, FRET fluorescence. 0.46% of 360,000 active;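 active means every replicate showing at least 50% inhibition; inconclusive means mean inhibition at least 50% but not in every replicate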
Target sequence (P43351 whole entry, looked up): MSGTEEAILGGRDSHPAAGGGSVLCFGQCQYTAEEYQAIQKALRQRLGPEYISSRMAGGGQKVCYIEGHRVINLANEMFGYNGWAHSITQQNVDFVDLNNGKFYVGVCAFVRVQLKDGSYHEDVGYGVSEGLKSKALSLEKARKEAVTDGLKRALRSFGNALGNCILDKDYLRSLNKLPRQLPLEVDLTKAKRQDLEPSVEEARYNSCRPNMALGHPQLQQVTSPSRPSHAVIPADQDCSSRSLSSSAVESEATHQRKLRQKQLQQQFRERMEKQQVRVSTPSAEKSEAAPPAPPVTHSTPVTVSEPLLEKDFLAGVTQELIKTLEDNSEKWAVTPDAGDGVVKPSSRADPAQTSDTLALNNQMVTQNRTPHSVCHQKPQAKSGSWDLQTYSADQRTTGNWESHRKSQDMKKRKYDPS
* hit, by the source's call; ? = inconclusive; . = no result given; ! = a repeat was not active.

SMILES | FGF22 binding | ERAP1 HTS inh | DENV2 CPE | MLL AF4-AF9 inh | RAD52 anneal inh
CCN(CC)C(C(=O)NC1CCCCC1)c1ccc(C)cc1 (stereo not given) | 43.5* | 4.5 | 14.5 | 0.0 | 3.2
COCC(=O)N1[C@H](C(=O)N2CCCCC2)[C@@H](CO)[C@@H]2Cn3c(ccc(C4=CCCC4)c3=O)[C@@H]21 | 0.0 | 1.1 | 2.2 | -0.8 | -8.3
COc1ccc(CN(C)C[C@@H]2OCCCC[C@@H](C)Oc3ccc(NS(=O)(=O)c4ccc(OC)cc4)cc3C(=O)N([C@@H](C)CO)C[C@H]2C)cc1 | -0.2 | . | -0.4 | . | .
Cc1ccc2sc(N(CCCN(C)C)C(=O)c3ccc(S(=O)(=O)N4CCCCCC4)cc3)nc2c1C | -0.5 | 3.0 | -8.1 | 8.0 | 42.4
O=C(NCCc1ccccc1)[C@H]1N[C@H]2c3ccc(-c4ccccc4)c(=O)n3C[C@H]2[C@@H]1CO | 0.0 | -1.3 | -6.4 | 1.2 | 0.3
Cc1ccc(NC(=O)N2CCCC2C(=O)NCC2CCCCC2)cc1 (stereo not given) | 0.2 | 2.8 | -0.3 | 0.0 | -12.7
O=C(c1ccc(C(F)(F)F)cc1)C1CCCN(C(=O)Cn2cncn2)C1 (stereo not given) | -0.1 | 2.5 | -2.0 | -0.4 | -8.9
C[C@H]1CCCCO[C@H](CN(C)Cc2ccc3c(c2)OCO3)[C@@H](C)CN([C@@H](C)CO)C(=O)c2cc(NS(=O)(=O)c3cccs3)ccc2O1 | 0.0 | . | 41.0*! | . | .
CCCCC1=CC2=CC(=O)C(C)(OC(=O)CC)C(=O)C2=CN1c1ccc(OC)cc1 (stereo not given) | 0.4 | 2.3 | -2.1 | 5.6 | -24.1
CC(=O)N1[C@@H]2c3ccc(-c4ccccc4)c(=O)n3C[C@H]1[C@H](CO)[C@H]2C(=O)Nc1ccccc1 | -0.3 | 1.6 | 48.1* | -1.2 | 9.0
N#Cc1cccc(CN2CCC(=O)N([C@H](CO)Cc3ccccc3)CC2)c1 | 0.1 | -1.5 | 8.7 | 44.3* | -11.4
COc1ccc(CN(C)C[C@H]2Oc3c(NC(=O)Nc4ccc(C(F)(F)F)cc4)cccc3C(=O)N([C@H](C)CO)C[C@@H]2C)cc1 | -0.1 | 0.3 | 7.8 | 2.3 | 3.0
Cc1onc(-c2ccccc2)c1C(=O)N/N=C/c1c(F)cccc1Cl | 0.1 | -1.0 | 79.3* | 2.7 | 5.7
C[C@@H]1CCCCO[C@H](CN(C)CC2CCCCC2)[C@@H](C)CN([C@H](C)CO)C(=O)c2cc(NC(=O)CCC(F)(F)F)ccc2O1 | 0.0 | . | 52.2* | . | .
C[C@@H]1CN([C@H](C)CO)C(=O)c2cc(NC(=O)Nc3ccc(F)cc3)ccc2O[C@@H](C)CCCCO[C@@H]1CN(C)Cc1ccc2c(c1)OCO2 | -0.7 | 1.7 | 23.2* | 3.5 | -6.0
O=c1cc(O)c2ccc(O)cc2o1 | 0.1 | -0.3 | 2.9 | -1.5 | -12.0
C[C@@H]1CCCCO[C@@H](CN(C)Cc2ccc(Cl)c(Cl)c2)[C@@H](C)CN([C@@H](C)CO)C(=O)c2cc(NS(=O)(=O)c3ccc(Cl)cc3)ccc2O1 | 0.0 | -0.5 | -4.4 | -0.2 | -40.4
COc1cc(/C=C2\CCc3c2nc2ccccc2c3C(=O)O)cc(OC)c1OC | -0.4 | 1.1 | -1.4 | 3.4 | -13.4
CCS(=O)(=O)Nc1ccc2c(c1)C(=O)N(C)C[C@H](OC)[C@H](C)CN(C(=O)C1CCC1)[C@H](C)CO2 | . | 2.6 | 8.1 | 2.9 | -3.1
C/C(=N\NC(=O)c1cc(-c2ccc(Cl)s2)[nH]n1)c1ccncc1 | 0.6 | -2.2 | -3.0 | 43.3* | -14.4
CC1CN(C(=O)c2cc3cc([N+](=O)[O-])ccc3oc2=O)CC(C)O1 (stereo not given) | 0.5 | . | 5.3 | -4.5 | -16.4
CNc1nc(Oc2cccc(NC(C)=O)c2)c2sccc2n1 | -0.1 | 1.4 | 52.7* | 1.2 | -4.7
CC(C)(C)OC(=O)N1CCC(NC(=O)c2[nH]cnc2C(=O)Nc2ccccc2F)CC1 | 43.0* | 0.3 | ? | -1.5 | -2.7
Cc1ccc2nc(-c3ccccc3)c(Cc3ccsc3)n2c1 | -0.3 | . | 14.4 | 2.8 | -69.2
CC(C)NC(=O)N(C)C[C@@H]1Oc2ccc(NC(=O)Cc3cn(C)c4ccccc34)cc2C(=O)N([C@H](C)CO)C[C@H]1C | 0.0 | -3.0 | 51.8* | -0.2 | 12.9
SMILES | FGF22 binding | ERAP1 HTS inh | DENV2 CPE | MLL AF4-AF9 inh | RAD52 anneal inh
CCCN1[C@@H]2c3ccc(-c4cccc(C(=O)N(C)C)c4)c(=O)n3C[C@@H]2[C@@H](CO)[C@@H]1C(=O)OC | . | 1.5 | -3.3 | -2.0 | -1.9
Cc1c(NC(=O)CN2CCN(c3ccc(F)cc3)CC2)c(=O)n(-c2ccccc2)n1C | 0.1 | -6.0 | 9.6 | -3.8 | 0.5
C[C@H]1CCCCO[C@H](CN(C)C(=O)C2CCCCC2)[C@@H](C)CN([C@@H](C)CO)C(=O)c2cc(NC(=O)CCC(F)(F)F)ccc2O1 | 0.7 | -5.4 | . | -2.6 | 19.1
COc1cccc(C#Cc2ccc3c(c2)[C@H]2[C@H](CCN2C(C)=O)[C@H](CO)N3)c1 | . | 4.0 | -2.8 | 0.8 | -26.4
CCCCCn1c(=N)n(CC(O)COc2ccccc2OC)c2ccccc21 (stereo not given) | -0.2 | -8.9 | 3.3 | 50.0*! | 12.3
OCCCc1cn(CC2CCCCC2)nn1 | 0.1 | 3.3 | 47.8* | . | -11.4
Cc1nn(CC(=O)O)c(C)c1[N+](=O)[O-] | 0.6 | 12.4 | -1.9 | -0.7 | -11.8
O=C(C[C@@H]1CC[C@H](NC(=O)Nc2ccc(C(F)(F)F)cc2)[C@@H](CO)O1)NCCN1CCCC1 | -0.3 | 1.9 | 1.1 | 6.1 | -2.9
O=C(NCc1cccnc1)C(=O)NCC(c1ccco1)N1CCN(c2ccccc2)CC1 (stereo not given) | . | 4.8 | 21.0* | 0.8 | -8.9
O=C([C@@H]1[C@@H](CO)[C@@H]2Cn3c(ccc(C4=CCCCC4)c3=O)[C@H]1N2)N1CCCCC1 | -0.1 | 4.4 | 34.8* | -3.5 | 6.0
C[C@@H]1CN([C@@H](C)CO)C(=O)c2cc(NS(=O)(=O)c3ccccc3)ccc2O[C@@H](C)CCCCO[C@H]1CN(C)Cc1ccncc1 | 0.0 | -5.5 | -3.1 | -7.5 | 16.2
Cc1ccccc1NC(=O)/C(=C/c1cccs1)NC(=O)c1ccco1 | -0.4 | -0.5 | 26.8* | 0.9 | -3.3
Cc1ccc(S(=O)(=O)Nc2ccc3c(c2)C(=O)N([C@@H](C)CO)C[C@@H](C)[C@H](CN(C)S(=O)(=O)c2cccs2)OCCCC[C@H](C)O3)cc1 | 0.0 | -3.5 | -5.3 | -4.1 | 6.7
CC(C)CN(C(=O)c1cccc(S(=O)(=O)N2CCN(Cc3ccccc3)CC2)c1)C1CCS(=O)(=O)C1 (stereo not given) | -0.3 | 1.4 | 11.0 | 27.7* | 15.0
CCC(=O)Nc1ccc2c(c1)C(=O)N(C)[C@H]1CC[C@@H](CC(=O)N[C@@H](C)c3ccccc3)O[C@@H]1CO2 | 0.0 | 4.8 | ? | -0.6 | -1.2
COc1ccc(CN(C)C[C@@H]2Oc3ccc(NS(=O)(=O)c4c(C)noc4C)cc3CC(=O)N([C@@H](C)CO)C[C@H]2C)cc1 | -0.2 | -1.5 | 17.2 | 2.7 | 4.8
C[C@@H]1CCCCO[C@H](CN(C)C(=O)CCC(F)(F)F)[C@H](C)CN([C@H](C)CO)C(=O)c2cc(NC(=O)c3ccccc3)ccc2O1 | 0.1 | -2.8 | 8.1 | 6.7 | 26.6
